Screening data deposited in PubChem by NMMLSC.
A selection: hits, their analogues and other compounds. The true share with any hit is near 1.1%.
LAP4-GFP MLPCN – modulators of LAP4-GFP expression in yeast, primary screen, S. cerevisiae, multiplex flow cytometry, MLPCN library; 0.34% of 320,000 active; AID 2023, 2009; 3 h; median GFP as percent of DMSO wells; GFP response vs DMSO, % at 10 µM;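 active = GFP response vs DMSO above a set limit, about the screen mean plus 3 SD, cut at about 150% in these data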
RPL19A TOR yeast – RPL19A-GFP expression modulators in yeast, primary screen, cell-based, S. cerevisiae, multiplex flow cytometry, MLPCN | percent response vs DMSO, % at 10 µM | 0.3% of 330,000 active | S. cerevisiae RPL19A-GFP strain, 3 h; active compounds read low;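 active = percent response vs DMSO below 50%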;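 also: median channel GFP fluorescence of the barcoded RPL19A-GFP strain; lower means less RPL19A-GFP as with rapamycin TOR inhibition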
VLA-4 inh – inhibition in human VLA-4 binding assay, primary screen, VLA-4 allosteric modulator project, MLPCN library, flow cytometry, VLA-4 expressing cells | 0.2% of 330,000 active | ligand binding flow cytometry | inhibition, % (about 7 µM as worked out from the volumes in the protocol); in the data active = inhibition above about 50%
Target sequence (P13612 whole entry, looked up): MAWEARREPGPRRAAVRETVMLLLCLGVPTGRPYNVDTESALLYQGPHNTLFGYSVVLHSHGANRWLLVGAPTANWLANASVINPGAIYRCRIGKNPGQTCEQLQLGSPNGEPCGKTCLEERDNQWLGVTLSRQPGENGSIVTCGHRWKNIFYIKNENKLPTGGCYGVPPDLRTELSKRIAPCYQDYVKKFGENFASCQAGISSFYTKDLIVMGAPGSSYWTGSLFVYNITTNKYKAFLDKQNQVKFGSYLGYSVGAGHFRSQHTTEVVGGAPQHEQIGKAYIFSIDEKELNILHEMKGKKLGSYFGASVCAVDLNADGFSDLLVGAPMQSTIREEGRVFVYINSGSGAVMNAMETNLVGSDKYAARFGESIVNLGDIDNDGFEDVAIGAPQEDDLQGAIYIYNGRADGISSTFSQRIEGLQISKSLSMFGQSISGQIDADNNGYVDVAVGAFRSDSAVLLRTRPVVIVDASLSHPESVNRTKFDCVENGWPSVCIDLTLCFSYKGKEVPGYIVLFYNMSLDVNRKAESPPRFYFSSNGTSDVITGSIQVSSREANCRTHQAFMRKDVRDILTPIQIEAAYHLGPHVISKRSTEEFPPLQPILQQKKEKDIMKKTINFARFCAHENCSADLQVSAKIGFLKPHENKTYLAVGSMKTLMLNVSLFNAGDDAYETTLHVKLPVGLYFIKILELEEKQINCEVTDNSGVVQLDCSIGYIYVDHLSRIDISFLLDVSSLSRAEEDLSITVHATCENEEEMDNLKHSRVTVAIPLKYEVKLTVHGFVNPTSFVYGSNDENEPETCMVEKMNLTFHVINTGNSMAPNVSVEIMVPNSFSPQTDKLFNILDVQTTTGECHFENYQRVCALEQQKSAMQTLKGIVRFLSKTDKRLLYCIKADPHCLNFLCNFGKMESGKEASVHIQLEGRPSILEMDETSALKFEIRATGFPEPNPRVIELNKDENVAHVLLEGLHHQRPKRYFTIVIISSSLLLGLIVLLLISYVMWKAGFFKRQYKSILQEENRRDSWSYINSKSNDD
MEP2 TOR yeast – modulators of MEP2-GFP levels in yeast, primary screen, S. cerevisiae, multiplex flow cytometry, MLPCN library; GFP response vs DMSO, % at 10 µM; S. cerevisiae MEP2-GFP strain, 3 h; 100% = DMSO control level; 0.51% of 330,000 active; AID 2016, 2009;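 active = GFP response versus DMSO above a set limit, roughly screen mean plus 3 SD, cut at about 180% in these data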;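 also: median GFP fluorescence of the barcode-gated MEP2-GFP cells per well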
CIT2-GFP yeast – modulators of CIT2-GFP expression in yeast, primary screen, S. cerevisiae, GFP fusion, multiplex flow cytometry, MLPCN library; S. cerevisiae CIT2-GFP strain, 3 h; 100 means same as DMSO wells; GFP response vs DMSO, % at 10 µM; 0.065% of 320,000 active; AID 2029, 2009;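 active = GFP response relative to DMSO above a set limit, near the screen mean plus 3 SD, cut at about 150% in these data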;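 also: ratio of well median GFP fluorescence to mean of DMSO wells on the plate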
AGP1-GFP MLPCN – modulators of AGP1-GFP expression in yeast TOR pathway, primary screen, cell-based, multiplex flow cytometry, S. cerevisiae, MLPCN library; 3 h; GFP as percent of DMSO wells; GFP response vs DMSO, % at 10 µM; AID 2066, 2009; 0.02% of 320,000 active;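 active = GFP response relative to DMSO above a set limit, near screen average plus 3 SD, cut at about 150% in these data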;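 also: median GFP channel fluorescence of the gated AGP1 strain per well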
VLA-4 allo CP – retest of VLA-4 allosteric modulators, confirmation, cell-based, cherry-picked plates, U937, HUTS-21 LIBS antibody; shares compounds with VLA-4 inh; U937 cells, HUTS-21 LIBS mAb binding, flow cytometry; LDV ligand present at threefold Kd; inhibition, % at 6.7 µM; 2% of 1,300 active; in the data active = inhibition above about 40%
Hits are given with their value.

What do the screens show for `COc1ccc(-n2c(C)nc3cc(C(=O)NCCN4CCOCC4)ccc32)cc1`?
LAP4-GFP MLPCN: inactive; RPL19A TOR yeast: inactive; VLA-4 inh: inactive; MEP2 TOR yeast: inactive; CIT2-GFP yeast: inactive; AGP1-GFP MLPCN: inactive

Results for O=C(Nc1cccc(Cl)c1)OCc1cncs1 ?
LAP4-GFP MLPCN: inactive; RPL19A TOR yeast: inactive; VLA-4 inh: inactive; MEP2 TOR yeast: inactive; CIT2-GFP yeast: inactive; AGP1-GFP MLPCN: inactive; VLA-4 allo CP: inactive

Results for COc1cc(C(=O)N2CCC(C(=O)Nc3cccc(C(C)=O)c3)CC2)cc(OC)c1OC ?
LAP4-GFP MLPCN: inactive; RPL19A TOR yeast: inactive; VLA-4 inh: 94; MEP2 TOR yeast: inactive; CIT2-GFP yeast: inactive; AGP1-GFP MLPCN: inactive; VLA-4 allo CP: inactive

How did COc1cccc(-n2c(Cc3cc(=O)[nH]c(=O)[nH]3)nnc2SCC(=O)N2CCCC2)c1 do in these assays?
LAP4-GFP MLPCN: inactive; RPL19A TOR yeast: inactive; VLA-4 inh: inactive; MEP2 TOR yeast: inactive; CIT2-GFP yeast: inactive; AGP1-GFP MLPCN: inactive; VLA-4 allo CP: inactive

How did CN(Cc1ccccc1)C(=O)C1CCN(S(=O)(=O)c2cccc3nonc23)CC1 do in these assays?
LAP4-GFP MLPCN: inactive; RPL19A TOR yeast: inactive; VLA-4 inh: inactive; MEP2 TOR yeast: inactive; CIT2-GFP yeast: inactive; AGP1-GFP MLPCN: inactive

What do the screens show for `Cc1nc(SCC(=O)NCc2ccc3c(c2)OCO3)nc(C)c1C`?
LAP4-GFP MLPCN: inactive; RPL19A TOR yeast: inactive; VLA-4 inh: inactive; MEP2 TOR yeast: inactive; CIT2-GFP yeast: inactive; AGP1-GFP MLPCN: inactive

Results for COC(=O)c1cc2c(=O)c3ccccc3oc2nc1C ?
LAP4-GFP MLPCN: inactive; RPL19A TOR yeast: inactive; VLA-4 inh: inactive; MEP2 TOR yeast: inactive; CIT2-GFP yeast: inactive; AGP1-GFP MLPCN: inactive

What do the screens show for `c1ccc2c(-c3ccc(OCCN4CCCCC4)cc3)c(-c3ccsc3)sc2c1`?
LAP4-GFP MLPCN: inactive; RPL19A TOR yeast: inactive; VLA-4 inh: inactive; MEP2 TOR yeast: inactive; CIT2-GFP yeast: inactive; AGP1-GFP MLPCN: inactive

What do the screens show for `CCOC(=O)c1c(NC(=O)C2c3ccccc3Oc3ccccc32)sc(C(=O)N(CC)CC)c1C`?
LAP4-GFP MLPCN: inactive; RPL19A TOR yeast: inactive; VLA-4 inh: inactive; MEP2 TOR yeast: inactive; CIT2-GFP yeast: inactive; AGP1-GFP MLPCN: inactive; VLA-4 allo CP: inactive

Results for CCN(CC)c1ccc2c(C)c(Cl)c(=O)oc2c1 ?
LAP4-GFP MLPCN: inactive; RPL19A TOR yeast: inactive; VLA-4 inh: inactive; MEP2 TOR yeast: inactive; CIT2-GFP yeast: inactive; AGP1-GFP MLPCN: inactive

How did CN(C)CCN(C(=O)c1ccc2c(c1)OCCO2)c1nc2c(Cl)cccc2s1 do in these assays?
LAP4-GFP MLPCN: inactive; RPL19A TOR yeast: inactive; VLA-4 inh: inactive; MEP2 TOR yeast: inactive; CIT2-GFP yeast: inactive; AGP1-GFP MLPCN: inactive

How did C[C@H]1COC(=O)[C@H](Cc2ccc(F)cc2)C/C=C\C[C@H](CC(=O)NCCO)C(=O)N1 do in these assays?
LAP4-GFP MLPCN: inactive; RPL19A TOR yeast: inactive; VLA-4 inh: inactive; MEP2 TOR yeast: inactive; CIT2-GFP yeast: inactive; AGP1-GFP MLPCN: inactive

How did O=C(Nc1ccc(Cl)c(Cl)c1)Nc1ccccc1O do in these assays?
LAP4-GFP MLPCN: inactive; RPL19A TOR yeast: inactive; VLA-4 inh: inactive; MEP2 TOR yeast: inactive; CIT2-GFP yeast: inactive; AGP1-GFP MLPCN: inactive; VLA-4 allo CP: inactive

Results for CCS(=O)(=O)N1CCCC(C(=O)NC2CCCCC2C)C1 (stereo not drawn) ?
LAP4-GFP MLPCN: inactive; RPL19A TOR yeast: inactive; VLA-4 inh: inactive; MEP2 TOR yeast: inactive; CIT2-GFP yeast: inactive; AGP1-GFP MLPCN: inactive

Results for COc1ccc(-c2sc3cc4c(cc3c2-c2ccc(OCCN3CCCCC3)cc2)OCO4)cc1 ?
VLA-4 allo CP: inactive

What do the screens show for `CC1(C)CC(CC(=O)O)CC(C)(C)N1`?
LAP4-GFP MLPCN: inactive; RPL19A TOR yeast: inactive; VLA-4 inh: inactive; MEP2 TOR yeast: inactive; CIT2-GFP yeast: inactive; AGP1-GFP MLPCN: inactive

What do the screens show for `O=C(c1nc2ccc(Cl)cn2c1CNCCc1cnccn1)N1CCCCCCC1`?
LAP4-GFP MLPCN: inactive; RPL19A TOR yeast: inactive; VLA-4 inh: inactive; MEP2 TOR yeast: inactive; CIT2-GFP yeast: inactive; AGP1-GFP MLPCN: inactive

How did COc1ccc(NC(=O)C(=O)NCC(c2ccco2)N2CCc3ccccc3C2)cc1OC (stereo not drawn) do in these assays?
LAP4-GFP MLPCN: inactive; RPL19A TOR yeast: inactive; VLA-4 inh: inactive; MEP2 TOR yeast: inactive; CIT2-GFP yeast: inactive; AGP1-GFP MLPCN: inactive

How did COC(=O)c1ccccc1NC(=O)C1CCN(C(=O)c2cc(OC)cc(OC)c2)CC1 do in these assays?
LAP4-GFP MLPCN: inactive; RPL19A TOR yeast: inactive; VLA-4 inh: inactive; MEP2 TOR yeast: inactive; CIT2-GFP yeast: inactive; AGP1-GFP MLPCN: inactive; VLA-4 allo CP: inactive

Results for O=C(NNC(=O)c1ccccc1O)c1cc2ccccc2o1 ?
LAP4-GFP MLPCN: inactive; RPL19A TOR yeast: inactive; VLA-4 inh: inactive; MEP2 TOR yeast: inactive; CIT2-GFP yeast: inactive; AGP1-GFP MLPCN: inactive

How did CCOCCCNC(=O)/C(C#N)=C/c1ccc(Cl)c([N+](=O)[O-])c1 do in these assays?
LAP4-GFP MLPCN: inactive; RPL19A TOR yeast: inactive; VLA-4 inh: 59.1; MEP2 TOR yeast: inactive; CIT2-GFP yeast: inactive; AGP1-GFP MLPCN: inactive; VLA-4 allo CP: inactive

Results for CCOCCCNC(=O)/C(C#N)=C/c1cc(OC)c(O)c([N+](=O)[O-])c1 ?
LAP4-GFP MLPCN: inactive; RPL19A TOR yeast: inactive; VLA-4 inh: inactive; MEP2 TOR yeast: inactive; CIT2-GFP yeast: inactive; AGP1-GFP MLPCN: inactive

What do the screens show for `CC(NS(=O)(=O)c1cccc(C(=O)NCc2ccncc2)c1)c1ccccc1` (stereo not drawn)?
LAP4-GFP MLPCN: inactive; RPL19A TOR yeast: inactive; VLA-4 inh: inactive; MEP2 TOR yeast: inactive; CIT2-GFP yeast: inactive; AGP1-GFP MLPCN: inactive

Results for COc1ccc(NC(=O)c2ccc(S(=O)(=O)N3CCCC3)cc2)cc1OC ?
LAP4-GFP MLPCN: inactive; RPL19A TOR yeast: inactive; VLA-4 inh: inactive; MEP2 TOR yeast: inactive; CIT2-GFP yeast: inactive; AGP1-GFP MLPCN: inactive

What do the screens show for `COc1cccc2cc(C(=O)NCCN3CCOCC3)c(=O)oc12`?
LAP4-GFP MLPCN: inactive; RPL19A TOR yeast: inactive; VLA-4 inh: inactive; MEP2 TOR yeast: inactive; CIT2-GFP yeast: inactive; AGP1-GFP MLPCN: inactive; VLA-4 allo CP: inactive

Results for CN(C(=O)CSc1n[nH]c(-c2cccs2)n1)C1CCS(=O)(=O)C1 (stereo not drawn) ?
LAP4-GFP MLPCN: inactive; RPL19A TOR yeast: inactive; VLA-4 inh: inactive; MEP2 TOR yeast: inactive; CIT2-GFP yeast: inactive; AGP1-GFP MLPCN: inactive

What do the screens show for `O=C(/C=C/c1ccccc1Cl)c1ccc(O)cc1`?
RPL19A TOR yeast: inactive; VLA-4 inh: inactive; MEP2 TOR yeast: inactive; CIT2-GFP yeast: inactive; AGP1-GFP MLPCN: inactive
